dFosB act-1: mouse delta FosB homodimer activation. P13346. 340,000 tested, 0.99% active. purified delta FosB, TAMRA-CDK5 oligo fluorescence polarization; percent of positive-control signal above neutral wells. activation, % at 25 µM;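 active = mean activation above about 17%, with every replicate also reaching it, limit read from the data, passing the limit was not always enough; inconclusive = only one of the two conditions met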
Target sequence (P13346 whole entry, looked up): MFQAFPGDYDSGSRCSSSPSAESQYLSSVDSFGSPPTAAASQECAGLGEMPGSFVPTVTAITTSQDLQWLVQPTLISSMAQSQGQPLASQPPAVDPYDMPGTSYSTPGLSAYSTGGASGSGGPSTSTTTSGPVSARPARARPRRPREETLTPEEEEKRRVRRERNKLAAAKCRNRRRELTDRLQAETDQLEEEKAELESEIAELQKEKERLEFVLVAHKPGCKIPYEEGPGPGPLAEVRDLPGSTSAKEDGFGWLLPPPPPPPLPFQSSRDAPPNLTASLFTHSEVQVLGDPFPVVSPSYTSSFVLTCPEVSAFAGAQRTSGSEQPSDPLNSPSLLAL
ZTA DNA inh: ZTA (EBV) inhibition in EBNA-1 counter-screen | 320,000 tested, 0.15% active | ZTA-DNA binding, fluorescence polarization | inhibition, % at 11 µM | P03206 | AID 2234; in the data active = inhibition above about 33%
Target sequence (P03206 whole entry, looked up): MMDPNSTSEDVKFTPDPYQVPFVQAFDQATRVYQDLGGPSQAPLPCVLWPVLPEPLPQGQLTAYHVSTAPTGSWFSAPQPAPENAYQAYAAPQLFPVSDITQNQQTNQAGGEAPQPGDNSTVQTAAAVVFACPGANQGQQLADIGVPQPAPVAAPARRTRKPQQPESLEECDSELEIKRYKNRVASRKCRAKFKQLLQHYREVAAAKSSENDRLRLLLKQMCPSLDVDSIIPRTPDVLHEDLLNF
GRIN3A LBD mod: modulates the human NR3A ligand-binding domain; NR3A LBD differential scanning fluorimetry, Tm shift; 0% = protein alone, 100% = glycine-bound protein; Tm shift relative to glycine control, % at 25 µM; 340,000 tested, 2.5% active;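 active = melting temperature shift of at least 10% of the positive control shift, at one fixed dose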
Rpn11 inh: inhibitors of human proteasome Rpn11; human 26S proteasome, Ub4-pepOG fluorescence polarization; 20S core pre-blocked with epoxomicin; inhibition, % at 20 µM; 360,000 tested, 0.59% active; AID 588493;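 active = inhibition at 20 µM, scaled to each plate's controls, above about 33%, limit read from the data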
EBNA-1 inh: blocks EBNA-1 binding to DNA; AID 1950; EBNA-1 DNA binding, fluorescence polarization; inhibition, % at 14.8 µM; 300,000 tested, 0.34% active; in the data active = inhibition above about 28%
TPT1 inhibitor: C. albicans TPT1 enzyme inhibition | recombinant caTPT1, FP RNA substrate dephosphorylation | inhibition, % at 5 µM | 300,000 tested, 0.81% active | AID 1962;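 active = inhibition above the mean of all tested compounds plus 3 SD, set per screening campaign, cut at about 24% in these data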;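 note: plate controls were DMSO alone for no effect and ferristatin control at 100 nM for full effect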
dFosB act-2: enhances mouse delta FosB homodimer binding to DNA. shares compounds with dFosB act-1. purified delta FosB, TAMRA-CDK5 oligo fluorescence polarization; normalised: neutral wells 0, positive control 100. activation, % at 24.9 µM. 2,400 tested, under 10 active. AID 588690;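 active = highest replicate activation at or above 34% and every replicate reaching that threshold; inconclusive = meets only one of the two criteria; inactive = meets neither criterion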;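 note: higher polarization means more probe DNA bound by delta FosB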
* marks the source's active call; other numbers are inactive results; ? = inconclusive; · = no result shown. Only some compounds are listed: those with a hit (about 4.5% of all), similar ones and a draw of the others.

SMILES	dFosB act-1	ZTA DNA inh	GRIN3A LBD mod	Rpn11 inh	EBNA-1 inh	TPT1 inhibitor	dFosB act-2
O=C(Nc1ccncc1)c1ccc2c(c1)C(=O)N(C1CCCCC1)C2=O	26*	-4	3	-6	-7	-3	6
O=C(CCn1c(=O)c2ccccc2n(Cc2cccnc2)c1=O)NCc1ccc2c(c1)OCO2	-5	-1	-4	2	7	-3	·
COc1ccc(Nc2cc(C)nc3ccc(OC)cc23)cc1	34*	10	-1	-6	-5	-1	3
O=[N+]([O-])c1cccc(/C=C/c2ccc3cccc(O)c3n2)c1	7	-5	7	4	14	-1	·
O=C(NCc1nnnn1-c1ccc(F)cc1)c1ccc2c(c1)OCO2	·	·	·	-2	·	·	·
C=CCNC(=O)C1CC(=O)N(c2ccc(OCC(=O)Nc3ccc(Cl)c(C(F)(F)F)c3)cc2)C1 (stereo unspecified)	27*	-8	3	4	1	-2	0
COc1cccc(C(O)c2nc(-c3cc(F)cc(F)c3)cs2)c1 (stereo unspecified)	·	·	·	-4	·	·	·
COc1ccccc1NC(=O)CCNC(=O)Cn1ccc2ccccc2c1=O	4	5	1	-2	2	2	·
COc1ccc(/C=N/n2c(C3CCCCC3)n[nH]c2=S)c(OC)c1	-21	5	3	-1	5	-4	·
COc1cccc(Cn2nc3c4cc(F)ccc4n(Cc4ccc(F)cc4)cc-3c2=O)c1	-6	-20	1	4	2	-3	·
Cc1cccc(NC(=O)NNC(=O)COc2ccc([N+](=O)[O-])cc2)c1C	31*	2	-2	0	2	2	3
CC(=O)c1c(C)[nH]c(C(=O)OCC(=O)NCCC2=CCCCC2)c1C	-8	2	-2	-6	6	1	·
CC(=O)Nc1sc(C)c(C)c1C(=O)OCC(=O)Nc1cc(S(C)(=O)=O)ccc1Cl	56*	4	0	37	7	4	-1
CCn1cc(C(=O)NCCC(C)C)c(=O)c2cc(F)c(N3CCN(C(=O)c4ccco4)CC3)cc21	-12	10	1	4	-11	4	·
O=C(CSc1n[nH]c(-c2cccnc2)n1)Nc1ccc(Br)cc1	-5	-5	5	-3	-11	-1	·
CC(C)(C)c1ccc(/C=C/C(=O)c2ccc(NC3=NCCCS3)cc2)cc1	31*	-6	-6	9	-2	-1	-2
COc1ccc(C(=O)N2CCOCC2c2cc(C(=O)NCc3ccccc3)no2)cc1 (stereo unspecified)	·	·	·	0	·	·	·
CCOC(=O)C1=C(c2ccccc2)N=c2sc(=Cc3cc(OC)c(OC)c(OC)c3)c(=O)n2C1c1cccs1 (stereo unspecified)	·	·	·	18	·	·	·
Cc1cccc(C)c1NC(=O)COC(=O)C1Cc2ccccc2CN1C(=O)c1ccccc1 (stereo unspecified)	-6	4	-8	7	10	2	·
COc1cc(/C=N/NC2=NCCCCC2)ccc1O	-2	-6	0	-4	-2	1	·
CCOC(=O)N1CCN(C(=O)c2cc(OCC)c(OCC)c(OCC)c2)CC1	-3	1	-1	-6	-3	2	·
COc1cccc(C(=O)N=c2sc3cc(S(C)(=O)=O)ccc3n2C)c1	27*	20	2	-3	16	2	2
COc1cc2c3nnc(-c4ccc(F)cc4)c-3cn(Cc3cccc(C)c3)c2cc1OC	41*	-12	-18	-15	-1	-23	-2
S=c1nc(-c2ccc(Br)cc2)[nH]c2ccccc12	45*	-3	-1	-4	-7	3	-1
N#CC(C#N)c1ccnc2ccccc12	·	·	·	-7	·	·	·
SMILES	dFosB act-1	ZTA DNA inh	GRIN3A LBD mod	Rpn11 inh	EBNA-1 inh	TPT1 inhibitor	dFosB act-2
O=C(CCNS(=O)(=O)c1ccccc1)OCc1ccc([N+](=O)[O-])cc1	·	·	·	1	·	·	·
Nc1[nH]c(=O)[nH]c(=O)c1N=Cc1ccccc1	2	·	1	-34	·	·	·
COc1cc(S(=O)(=O)N2CCOCC2)cc(C(=O)OCC(=O)NCc2ccco2)c1OC	-7	-4	-1	5	·	·	·
Cc1ccc(N2CC(=O)Nc3c(oc4nc(-c5ccccc5)cc(C)c34)C2=O)cc1	24*	6	1	-2	-8	-1	1
COc1ccc(C(=O)Nc2ccc(C(=O)NCCc3ccc(OC)c(OC)c3)cc2)cc1	41*	4	8	2	-1	0	3
CCCCc1nc2ccccc2c(NC(=O)CNC(C)(C)C)c1CCC	-4	8	0	-9	4	-3	·
CCCCn1c(NC(=O)c2ccccc2Cl)c(C#N)c2nc3ccccc3nc21	-11	16	4	23	9	16	·
O=C(NCCc1ccccc1C(F)(F)F)C1CCC(=O)N(CCCN2CCCC2=O)C1 (stereo unspecified)	2	-5	0	2	0	0	·
O=C(CN1C(=O)NC2(CCc3ccccc3C2)C1=O)Nc1ccc(Cl)cc1F (stereo unspecified)	40*	-2	-4	0	2	-5	-8
O=[N+]([O-])c1ccc2c(c1)/C(=N\O)c1ccccc1-2	27*	3	-3	-3	4	-1	2
CC(C)CCNC(=O)CCC(=O)NNc1nc2ccccc2c2nc(-c3ccccc3)nn12	56*	-12	-5	-4	11	3	6
O=C(N/N=C/c1ccc(Cl)c([N+](=O)[O-])c1)c1cc(-c2ccc3c4c(cccc24)CC3)n[nH]1	38*	-13	-2	7	-7	1	7
Cc1cccc(NC(=O)c2ccc(S(=O)(=O)NCc3ccco3)cc2)n1	33*	2	0	5	·	·	0
COc1ccc(NC(=O)/C(C#N)=C/c2ccc(OCc3ccccc3F)cc2)cc1	-11	-2	-3	1	0	-5	·
COc1cc(CNC(C)C)c(Br)cc1OC1CCCC1	-7	1	-2	4	-5	3	·
CCN(CC)CCCN(Cc1cc2cc3c(cc2[nH]c1=O)OCO3)C(=S)Nc1ccccc1	-4	-9	0	-1	-10	-1	·
O=C(Nc1cccc(Cl)c1)c1ccc2c(c1)SC1=NS(=O)(=O)CCN12	26*	·	9	-10	·	·	-1
Cc1ccc(S(=O)(=O)NCc2ccccc2)cc1C(=O)N(C)CC(=O)Nc1c(Cl)cccc1Cl	-3	4	2	-5	8	-4	·
